Experimental data as given in ChEMBL document CHEMBL4296182, “CO-ADD screening of NIH NCI Diversity Set V”.
For part of these data: Measured potencies and affinities stand elsewhere.

How the values were obtained:
Staphylococcus aureus = test: Antibacterial activity against Staphylococcus aureus MRSA ATCC 43300 (CO-ADD:GP_020); MIC in CAMBH media using NBS plates, by Resazurin F(560/590); type: functional; conditions: Concentration 20 uM, ASSAY_TEST Inhibition of Bacterial Growth, detection method Resazurin, Fluorescence (ex560/em590), MEDIA CAMHB, plate type 384well, CORNING #3640, time 18 hr
Acinetobacter baumannii = test: Antibacterial activity against Acinetobacter baumannii ATCC 19606 (CO-ADD:GN_034); MIC in CAMBH media using NBS plates, by Resazurin F(560/590); type: functional; conditions: Concentration 20 uM, ASSAY_TEST Inhibition of Bacterial Growth, detection method Resazurin, Fluorescence (ex560/em590), MEDIA CAMHB, plate type 384well, CORNING #3640, time 18 hr
Escherichia coli = test: Antibacterial activity against Escherichia coli ATCC 25922 (CO-ADD:GN_001); MIC in CAMBH media using NBS plates, by Resazurin F(560/590); type: functional; conditions: Concentration 20 uM, ASSAY_TEST Inhibition of Bacterial Growth, detection method Resazurin, Fluorescence (ex560/em590), MEDIA CAMHB, plate type 384well, CORNING #3640, time 18 hr
Klebsiella pneumoniae = conditions: Concentration 20 uM; ASSAY_TEST Inhibition of Bacterial Growth; detection method Absorption (OD600); MEDIA CAMHB; plate type 384well; NBS; CORNING #3640; time 18 hr
Candida albicans = conditions: 20 µM
Cryptococcus neoformans = conditions: Concentration 20 uM; ASSAY_TEST Inhibition of Fungal Growth; detection method Resazurin; Absorption (OD600-OD570); plate type 384well; NBS; CORNING #3640

| SMILES | Inhibition (Staphylococcus aureus) [%] | Inhibition (Acinetobacter baumannii) [%] | Inhibition (Escherichia coli) [%] | Inhibition (Klebsiella pneumoniae) [%] | Inhibition (Candida albicans) [%] | Inhibition (Cryptococcus neoformans) [%] |
| --- | --- | --- | --- | --- | --- | --- |
| CN1C(=O)CC2(C)C1=CCc1scnc12 (stereo not given) | 8.85 | 8.37 | 0.52 | 4.25 | 2.6 | -1.43 |
| CC(O)c1nc2c(c(=O)n(C)c(=O)n2C)n1C (stereo not given) | -5.57 | -6.98 | 6.75 | 7.56 | -1.01 | -6.24 |
| c1ccc(-n2c3ccccc3c3ccccc32)cc1 | 0.65 | -3.58 | 6.48 | 0.88 | 5.95 | 11.23 |
| CN(CCC#N)c1ccc(/C=C(\C#N)c2cccc(C(F)(F)F)c2)cc1 | -1.81 | 5.38 | -0.01 | 0.85 | 3.04 | -3.8 |
| C#CC(C)OCC1CNC(=S)O1 (stereo not given) | 8.34 | 0.13 | 10.24 | 3.71 | 4.06 | 15.9 |
| NS(=O)(=O)c1ccc(NC2(C(=O)O)CCCC2)cc1 | 11.74 | 13.36 | -10.3 | 11.38 | 4.41 | 18.42 |
| O=C(O)c1ccc2c(c1Sc1ccccc1)C(=O)c1ccccc1C2=O | -2.35 | 11.62 | -1.12 | 2.65 | 1.7 | -3.15 |
| Cc1cc(/C=C2\SC(=S)NC2=O)cc(C)c1O | -3.17 | -16.06 | 6.56 | 6.27 | 8.55 | -10.24 |
| Cc1cccc2cc3cccc(C)c3nc12 | -5.52 | -11.71 | -1.48 | 1.32 | 0.25 | -5.61 |
| [O-][n+]1nc2ccccc2c2ccccc21 | 3.86 | -1.94 | -9.04 | 13.55 | 6.35 | 8.25 |
| O/N=C(/c1ccccc1)c1ccc2c3c(cccc13)CC2 | -1.68 | -12.52 | 6.08 | 9.85 | 11.2 | -8.52 |
| Cn1ncc2c(NCc3ccccc3)ncnc21 | 5.23 | -15.8 | 13.47 | 1.24 | -0.05 | -9.92 |
| CSc1nnc(-c2cccs2)[nH]1 | 9.02 | -12.85 | 11.01 | 0.04 | 1.33 | -11.54 |
| CC(=O)n1cc(C2CC(=O)OC3=C2CC(=O)C(C)(C)C3)c2ccccc21 (stereo not given) | 13.95 | 4.13 | 1.01 | 11.94 | 2.8 | -0.61 |
| NC(=O)c1ccc(Oc2ccc(C(N)=O)cc2)cc1 | 7.05 | 9.37 | 0.31 | 15.83 | -0.45 | -7.62 |
| O=c1nc2onnc2c(/C=N\O)[nH]1 | 11.4 | -9.04 | 10.25 | 15.41 | -0.67 | -3.06 |
| c1ccc(-c2nnc3oc(-c4cccs4)nn23)cc1 | -2.52 | -16.04 | 4.88 | 16.29 | 19.4 | 28.69 |
| Cc1ccc(NC(=O)Nc2ccccc2C(N)=O)cc1 | -6.86 | -15.18 | 6.22 | 4.47 | 1.66 | -13.76 |
| N#CCS(=O)(=O)c1cccc[n+]1[O-] | 7.02 | -20.49 | 18.56 | 15.26 | 4.91 | -4.09 |
| Cc1cc(N2CCOCC2)nc(N2CCOCC2)n1 | 0.14 | -0.73 | 6.71 | 4.64 | 1.08 | -7.95 |
| Cn1cnc([N+](=O)[O-])c1Sc1n[nH]c(N)n1 | 6.38 | 14.39 | -1 | 1.75 | -0.83 | -4.45 |
| CSc1nc2cc(S(=O)(=O)N3CCCCC3)ccc2s1 | 2.12 | 9.92 | -7.83 | 10.24 | 7.84 | 2.72 |
| COc1c(NC=O)c2c(c([N+](=O)[O-])c1OC)C(=O)OC2 | 1.34 | 7.55 | 3.05 | 24.74 | 5.38 | 2.82 |
| O=C(O)C(Cc1ccccc1N(CCO)CCO)N1C(=O)c2ccccc2C1=O (stereo not given) | 11.82 | 6.12 | 3.59 | 11.57 | 0.11 | -6.78 |
| COc1ccccc1NC(=O)Nc1cc(C(C)C)ccc1C | 13.43 | 2.93 | -1.81 | -0.93 | 0.16 | -4.04 |

| SMILES | Inhibition (Staphylococcus aureus) [%] | Inhibition (Acinetobacter baumannii) [%] | Inhibition (Escherichia coli) [%] | Inhibition (Klebsiella pneumoniae) [%] | Inhibition (Candida albicans) [%] | Inhibition (Cryptococcus neoformans) [%] |
| --- | --- | --- | --- | --- | --- | --- |
| Cc1ccc2c(c1)C(=C(C#N)C#N)CCN2 | 5.58 | 12.47 | 3.17 | 22.07 | 3.21 | -7.98 |
| Oc1cc(CNC2CCCCC2)c(O)cc1CNC1CCCCC1 | 1.43 | -9.92 | 2.36 | 11.38 | 5.97 | -6.29 |
| Cc1cc2nc(-c3ccccn3)c(-c3ccccn3)nc2cc1C | -0.99 | 3.74 | 8.69 | 9.38 | 1.37 | -10.29 |
| CSc1nc(S)c2[nH]c(S)nc2n1 | 13.61 | -13.83 | 6.32 | 11 | 6.49 | 2.53 |
| CCNc1nc(NC(C)C)nc(-c2ccncc2)n1 | 6.99 | -1.34 | 9.95 | 10 | 1.8 | -10.92 |
| CCNc1nc(Cl)nc(-c2cn(-c3ccccc3)c3ccccc23)n1 | 17.23 | 12.81 | 4.37 | 13.6 | 0.17 | -5.12 |
| O=[N+]([O-])c1ccc(/C=C\c2ccncc2)cc1 | -4.43 | 17.7 | -9.25 | 16.94 | 3.43 | -1.17 |
| O=C(O)/C(Cc1c[nH]nn1)=N\O | -3.12 | -10.75 | 6.44 | 7.49 | 2.24 | -5.01 |
| CCCOc1ccc(-c2nc(-c3ccc([N+](=O)[O-])cc3)cs2)cc1 | 9.47 | 16.16 | 3.67 | 10.79 | 5.94 | -3.16 |
| O=[N+]([O-])c1nc[nH]c1/C=C\c1ccccc1 | 6.19 | -12.82 | 5.35 | 8.67 | 3.47 | 10.56 |
| CC(C)(C)c1ccc(OCC(=O)O)cc1 | 4.22 | -1 | 10.46 | 8.68 | 8.84 | -1.59 |
| O=C(Nc1ccc(Nc2ccccc2)cc1)Nc1ccccc1Cl | -2.92 | 1.03 | 8.7 | 12.39 | 2.75 | -5.44 |
| CC(=O)Nc1ccc(S(=O)(=O)N/N=c2/sc3ccccc3n2C)cc1N | 12.5 | 3.99 | 3.58 | 3.38 | -0.64 | -8.3 |
| Oc1nccc(SCc2ccc(Cl)cc2Cl)n1 | 9.05 | 6.51 | 5.78 | 11.54 | 6.12 | -13.08 |
| Cn1nc(N)c2ncc(C(Cl)(Cl)Cl)nc21 | -7.62 | -8.78 | 5.5 | 9.07 | 10.5 | -10.84 |
| O=C(Nc1cccc([N+](=O)[O-])c1)c1cccc(C(=O)Nc2cccc([N+](=O)[O-])c2)c1 | -2.9 | 3.66 | 1.98 | 5.84 | -0.13 | 37.96 |
| CC(C)c1nc2c(=O)n(C)c(=O)n(C)c2[nH]1 | 10.47 | -19.52 | 12.69 | -1.01 | -1.8 | -13.14 |
| NC(=O)c1cc(C(N)=O)nc(Cl)n1 | 12.7 | 0.04 | 10.33 | 2.11 | -2.97 | -9.62 |
| COc1ccc(C(C)=O)cc1CO/N=C1\CSCc2ccccc21 | 16.78 | 9.55 | 4.94 | 9.39 | 18.6 | -2.91 |
| Nc1ncncc1-c1ccc2ccccc2c1 | 8.62 | 6.7 | 0.44 | 17.13 | 5.79 | -7.84 |
| O=NC1=C(c2cccc([N+](=O)[O-])c2)Nc2ccccc2S1 | 0.76 | 0.77 | -6.48 | 32.11 | 13.1 | -8.32 |
| Cc1cc(-c2ccc(N3C(=O)CC4(CCCC4)C3=O)c(C)c2)ccc1N1C(=O)CC2(CCCC2)C1=O | 2.65 | -13.47 | 9.87 | -0.13 | 4.32 | -5.08 |
| CCOC(=O)C1CC(C)=C(C)CC1C(=O)O (stereo not given) | -6.63 | 13.31 | 5.04 | 7.81 | 6.96 | -10.63 |
| O=C(Nc1ccc(F)cc1)OCCOc1ccc(Br)cc1 | 6.52 | 0.97 | -0.96 | 0.6 | 2.88 | 3.63 |
| O=C(O)CCNC1CCCCC1 | 7.12 | -7.34 | 6.52 | 12.82 | 3.1 | -1.65 |
